Results reported in the OligoGym collection.

target: CYP4A22; assay: pooled miR-30 sensor sort-seq; sequence = guide strand; conditions: shRNA
Further: reference of the scale not given here.

| Sequence | sensor-assay potency score (higher = more potent) |
| --- | --- |
| TATGCAGGTAGAGCTGAGCTGC | -1.03 |
| TTGTAGCTCCTGGTCGTGTTGG | -0.703 |
| TTAATGCACATGGTGGTGTAGG | -1.01 |
| TTCATGGCAAATTGTTTCCCGA | -0.959 |
| TCCTTGTCTGACAAGATGCTCC | -1.35 |
| TTCCTGAATCCGTTGTAGCTCC | -0.657 |
| TTGGATCACTTGGTCTGTGTGC | -0.603 |
| TTGTCTGACAAGATGCTCCCAT | 0.46 |
| TTGATCTTCTCCAGCTCCCCCT | -0.672 |
| AACACAAGTCGTGCCATGGGGA | -0.895 |
| TGGCCCTCAAACATGAACGTGT | -0.767 |
| TCAGTTGGATCACTTGGTCTGT | -0.279 |

target: CYP4V2; assay: as above; conditions: shRNA

| Sequence | sensor-assay potency score (higher = more potent) |
| --- | --- |
| TTCTAGACCAAGCTCTTCTCTT | -0.575 |
| TTCTTCAGGTCTTCTACTGTAG | -0.329 |
| TAACACATTCCAGATACCGAAG | -1.38 |
| TTTTGACCTATACAGTTCCTGG | -1.19 |
| TTCTTCTCGAATATCTTCATGA | -0.54 |
| ATATCTTCATGACTTAGCCTGT | -0.479 |
| TTAGAACTCTGTAACCTGCCAC | 0.681 |
| TTCAACTTGATCCAGATGCCAT | -0.613 |
| TCAACTGTCCTTCTAGACCAAG | -1.36 |
| TTCTGGTTGGATTCTATCCAAA | -1.62 |
| TCATTCTATAAACTGCACGGAC | -0.644 |

target: CYSLTR1; assay: as above; conditions: shRNA

| Sequence | sensor-assay potency score (higher = more potent) |
| --- | --- |
| TTTCTGAATGTAGACAGCCTTT | -1.15 |
| TAGAAATGGAGAACTGGTCAAA | -0.616 |
| TGACACATAATGCAAGACCAAA | -1.62 |
| TTAGTTTGATTGTCTTGTGGGG | 0.0611 |
| TTTGTGAACATAATAGACCACA | -0.314 |
| TAGAGGTTGACATACAAAGCAT | -0.639 |
| TTTAGTTTGATTGTCTTGTGGG | 0.715 |
| ATACCTACACACACAAACCTGG | -0.207 |
| TTTTAGTTTGATTGTCTTGTGG | -0.438 |
| TAAATTAATCATGTATACTTGG | -0.15 |
| TTGACATACAAAGCATAGGTGC | -0.753 |

target: CYTH1; assay: as above; conditions: shRNA

| Sequence | sensor-assay potency score (higher = more potent) |
| --- | --- |
| TATTGCACTGACAATATCGCTG | -0.0444 |
| TTTCATTAGCTACTTCTGCTAT | -0.232 |
| TTGCACTGACAATATCGCTGGG | 0.116 |
| AACTTGGTCTTTATTGTCGGGG | -0.623 |
| TTGTCAGTCAGAATGAACCAGC | -0.752 |
| TTGGTCTTTATTGTCGGGGATA | -1.5 |
